PMC3404119, “Topology and Dynamics of the Zebrafish Segmentation Clock Core Circuit”

How the values were obtained:
Her1-GFP homodimer = target: T1, Her1-GFP homodimer (zebrafish (Danio rerio), UniProt Q90463 1-328); test: MITOMI; PPARgamma-mCherry co-present (non-interacting control); TnT SP6 wheat germ expression extract on MITOMI chip, 3 h at room temperature; salt and pH not stated; PBS used for washing; high values mean tight binding; settings: protein: ivt; tags: C-terminal GFP; chain copies: 2; label: Cy5; dsDNA, one strand shown
T1 sequence: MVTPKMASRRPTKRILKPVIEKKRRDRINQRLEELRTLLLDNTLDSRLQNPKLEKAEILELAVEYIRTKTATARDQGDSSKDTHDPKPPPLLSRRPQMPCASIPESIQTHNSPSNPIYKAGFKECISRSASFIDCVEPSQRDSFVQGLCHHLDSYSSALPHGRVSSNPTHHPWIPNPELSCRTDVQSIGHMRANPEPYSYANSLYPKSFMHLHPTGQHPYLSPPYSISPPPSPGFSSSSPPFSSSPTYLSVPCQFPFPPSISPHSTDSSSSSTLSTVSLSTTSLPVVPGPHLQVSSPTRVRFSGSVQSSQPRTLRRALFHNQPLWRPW

[1] = target: T2, Her7 (coupled to chip, Fig 2D);Hes6-mCherry (zebrafish (Danio rerio);zebrafish …, UniProt Q9I9K1;Q6P0J1 1-206;1-226, |); test: MITOMI; Her7:Hes6 heterodimer, Her7 coupled to chip and Hes6-mCherry in solution; TnT SP6 wheat germ expression extract on MITOMI chip, 3 h at room temperature; salt and pH not stated; PBS used for washing; high values mean tight binding; settings: protein: ivt;ivt; copies: 1;1; label: Cy5; dsDNA, one strand shown
T2 sequence 1: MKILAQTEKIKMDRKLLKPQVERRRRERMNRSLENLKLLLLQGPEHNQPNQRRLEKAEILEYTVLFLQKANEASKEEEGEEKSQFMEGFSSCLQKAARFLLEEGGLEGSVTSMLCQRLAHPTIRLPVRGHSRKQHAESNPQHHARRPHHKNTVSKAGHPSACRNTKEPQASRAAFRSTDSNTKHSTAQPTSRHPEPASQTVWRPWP
T2 sequence 2: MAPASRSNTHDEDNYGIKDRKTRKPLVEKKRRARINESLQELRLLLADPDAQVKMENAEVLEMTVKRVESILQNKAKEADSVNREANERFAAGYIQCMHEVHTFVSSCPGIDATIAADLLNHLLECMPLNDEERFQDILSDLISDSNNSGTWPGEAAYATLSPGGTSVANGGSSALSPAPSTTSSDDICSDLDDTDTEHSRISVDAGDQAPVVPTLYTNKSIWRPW

Sequence: CATCACGTGAAA
- binding signal (Her1-GFP homodimer): 0.018 ± 0.00636 relative affinity (strongest site = 1)
- binding signal [1]: 0.0344 ± 0.00348 relative affinity (strongest site = 1)

Sequence: CGGCGCGTGCCA
- binding signal (Her1-GFP homodimer): 0.73 ± 0.0316 relative affinity (strongest site = 1)
- binding signal [1]: 0.959 ± 0.0356 relative affinity (strongest site = 1)

Sequence: TTCCACGGGTCT
- binding signal (Her1-GFP homodimer): 0.0411 ± 0.00212 relative affinity (strongest site = 1)
- binding signal [1]: 0.0587 ± 0.00207 relative affinity (strongest site = 1)

Sequence: CAGCGCGTGCCT
- binding signal (Her1-GFP homodimer): 0.227 ± 0.0107 relative affinity (strongest site = 1)
- binding signal [1]: 0.4636 ± 0.00426 relative affinity (strongest site = 1)

Sequence: CAGCACGTGTCT
- binding signal (Her1-GFP homodimer): 0.456 ± 0.0098 relative affinity (strongest site = 1)
- binding signal [1]: 0.679 ± 0.014 relative affinity (strongest site = 1)

Sequence: TGTCGCGTGCCA
- binding signal (Her1-GFP homodimer): 0.597 ± 0.0246 relative affinity (strongest site = 1)
- binding signal [1]: 0.531 ± 0.00964 relative affinity (strongest site = 1)

Sequence: TTGCACGTGTAC
- binding signal (Her1-GFP homodimer): 0.0556 ± 0.0021 relative affinity (strongest site = 1)
- binding signal [1]: 0.178 ± 0.00237 relative affinity (strongest site = 1)

Sequence: AGCCACGTGGCT
- binding signal (Her1-GFP homodimer): 0.57 ± 0.0193 relative affinity (strongest site = 1)
- binding signal [1]: 0.347 ± 0.00813 relative affinity (strongest site = 1)

Sequence: AGGCGCGTGGTG
- binding signal (Her1-GFP homodimer): 0.077 ± 0.00506 relative affinity (strongest site = 1)
- binding signal [1]: 0.157 ± 0.00403 relative affinity (strongest site = 1)

Sequence: AAACACGAGCCA
- binding signal (Her1-GFP homodimer): 0.0562 ± 0.00247 relative affinity (strongest site = 1)
- binding signal [1]: 0.208 ± 0.00306 relative affinity (strongest site = 1)

Sequence: TTGCTCGTGCTT
- binding signal (Her1-GFP homodimer): 0.0235 ± 0.00192 relative affinity (strongest site = 1)
- binding signal [1]: 0.109 ± 0.00195 relative affinity (strongest site = 1)

Sequence: GCCCACGGGCCC
- binding signal (Her1-GFP homodimer): 0.144 ± 0.0313 relative affinity (strongest site = 1)
- binding signal [1]: 0.0279 ± 0.00171 relative affinity (strongest site = 1)

Sequence: TATCTCGTGCTG
- binding signal (Her1-GFP homodimer): 0.029 ± 0.0011 relative affinity (strongest site = 1)
- binding signal [1]: 0.0758 ± 0.00824 relative affinity (strongest site = 1)

Sequence: ATCCACGTGTCC
- binding signal (Her1-GFP homodimer): 0.303 ± 0.0145 relative affinity (strongest site = 1)
- binding signal [1]: 0.256 ± 0.00386 relative affinity (strongest site = 1)

Sequence: GCGCTCGTGCGC
- binding signal (Her1-GFP homodimer): 0.0291 ± 0.00508 relative affinity (strongest site = 1)
- binding signal [1]: 0.0861 ± 0.00202 relative affinity (strongest site = 1)

Sequence: GTACACGTGGCG
- binding signal (Her1-GFP homodimer): 0.237 ± 0.00793 relative affinity (strongest site = 1)
- binding signal [1]: 0.275 ± 0.00281 relative affinity (strongest site = 1)

Sequence: CGACACGTGCTC
- binding signal (Her1-GFP homodimer): 0.416 ± 0.00933 relative affinity (strongest site = 1)
- binding signal [1]: 0.638 ± 0.0296 relative affinity (strongest site = 1)

Sequence: TGGCACGTGTCC
- binding signal (Her1-GFP homodimer): 1 ± 0.0321 relative affinity (strongest site = 1)
- binding signal [1]: 1 ± 0.0512 relative affinity (strongest site = 1)

Sequence: GTTCACGTGTGC
- binding signal (Her1-GFP homodimer): 0.0341 ± 0.00138 relative affinity (strongest site = 1)
- binding signal [1]: 0.102 ± 0.00486 relative affinity (strongest site = 1)

Sequence: CAGCGCGTGTGC
- binding signal (Her1-GFP homodimer): 0.057 ± 0.0015 relative affinity (strongest site = 1)
- binding signal [1]: 0.179 ± 0.00225 relative affinity (strongest site = 1)

Sequence: TGCCGCGTGCCG
- binding signal (Her1-GFP homodimer): 0.216 ± 0.0104 relative affinity (strongest site = 1)
- binding signal [1]: 0.369 ± 0.00323 relative affinity (strongest site = 1)

Sequence: TGACGCGTGTGA
- binding signal (Her1-GFP homodimer): 0.118 ± 0.00595 relative affinity (strongest site = 1)
- binding signal [1]: 0.387 ± 0.0053 relative affinity (strongest site = 1)

Sequence: CTCCACGTGCCC
- binding signal (Her1-GFP homodimer): 0.269 ± 0.00665 relative affinity (strongest site = 1)
- binding signal [1]: 0.297 ± 0.00926 relative affinity (strongest site = 1)

Sequence: CGACACGCGGTG
- binding signal (Her1-GFP homodimer): 0.0408 ± 0.00225 relative affinity (strongest site = 1)
- binding signal [1]: 0.0849 ± 0.00174 relative affinity (strongest site = 1)

Sequence: AAGCACGTGATC
- binding signal (Her1-GFP homodimer): 0.0423 ± 0.00127 relative affinity (strongest site = 1)
- binding signal [1]: 0.0912 ± 0.0018 relative affinity (strongest site = 1)

Sequence: TCACACCTGTGCAG
- binding signal [1]: 0.02 ± 0.00133 relative affinity (strongest site = 1)

Sequence: GGGCGCGTGCCG
- binding signal (Her1-GFP homodimer): 0.576 ± 0.0101 relative affinity (strongest site = 1)
- binding signal [1]: 0.748 ± 0.021 relative affinity (strongest site = 1)

Sequence: CTCCTCGTGTTG
- binding signal (Her1-GFP homodimer): 0.0177 ± 0.000557 relative affinity (strongest site = 1)
- binding signal [1]: 0.0605 ± 0.00276 relative affinity (strongest site = 1)

Sequence: GGGCACGTGCGC
- binding signal (Her1-GFP homodimer): 0.406 ± 0.00899 relative affinity (strongest site = 1)
- binding signal [1]: 0.542 ± 0.0166 relative affinity (strongest site = 1)

Sequence: TTCCACGAGAAA
- binding signal (Her1-GFP homodimer): 0.0129 ± 0.000672 relative affinity (strongest site = 1)
- binding signal [1]: 0.0286 ± 0.00127 relative affinity (strongest site = 1)

Sequence: CCGCGCGTGCCA
- binding signal (Her1-GFP homodimer): 0.279 ± 0.0129 relative affinity (strongest site = 1)
- binding signal [1]: 0.516 ± 0.0179 relative affinity (strongest site = 1)

Sequence: GTTCGCGTGTGC
- binding signal (Her1-GFP homodimer): 0.0452 ± 0.00123 relative affinity (strongest site = 1)
- binding signal [1]: 0.1 ± 0.00206 relative affinity (strongest site = 1)

Sequence: GGTCGCGTGTGC
- binding signal (Her1-GFP homodimer): 0.181 ± 0.0115 relative affinity (strongest site = 1)
- binding signal [1]: 0.182 ± 0.00317 relative affinity (strongest site = 1)

Sequence: TGCCGCGTGCAC
- binding signal (Her1-GFP homodimer): 0.033 ± 0.00214 relative affinity (strongest site = 1)
- binding signal [1]: 0.163 ± 0.00188 relative affinity (strongest site = 1)

Sequence: CAACACGGGGTG
- binding signal (Her1-GFP homodimer): 0.026 ± 0.00978 relative affinity (strongest site = 1)
- binding signal [1]: 0.0311 ± 0.0032 relative affinity (strongest site = 1)

Sequence: AGACACGCGCTA
- binding signal (Her1-GFP homodimer): 0.118 ± 0.00385 relative affinity (strongest site = 1)
- binding signal [1]: 0.2749 ± 0.00267 relative affinity (strongest site = 1)

Sequence: TCCCACGGGATT
- binding signal (Her1-GFP homodimer): 0.0209 ± 0.00257 relative affinity (strongest site = 1)
- binding signal [1]: 0.0207 ± 0.00168 relative affinity (strongest site = 1)

Sequence: ATACACAGTGCGC
- binding signal (Her1-GFP homodimer): 0.0128 ± 0.000425 relative affinity (strongest site = 1)
- binding signal [1]: 0.0208 ± 0.0021 relative affinity (strongest site = 1)

Sequence: CTGCACGTGCAT
- binding signal (Her1-GFP homodimer): 0.0391 ± 0.00232 relative affinity (strongest site = 1)
- binding signal [1]: 0.158 ± 0.00223 relative affinity (strongest site = 1)

Sequence: GCCCACGCGCCG
- binding signal (Her1-GFP homodimer): 0.119 ± 0.00729 relative affinity (strongest site = 1)
- binding signal [1]: 0.168 ± 0.00251 relative affinity (strongest site = 1)

Sequence: GTTCTCGTGTTT
- binding signal (Her1-GFP homodimer): 0.0171 ± 0.0014 relative affinity (strongest site = 1)
- binding signal [1]: 0.0265 ± 0.0016 relative affinity (strongest site = 1)

Sequence: AGCCTCGTGTAA
- binding signal (Her1-GFP homodimer): 0.0363 ± 0.00627 relative affinity (strongest site = 1)
- binding signal [1]: 0.0516 ± 0.00244 relative affinity (strongest site = 1)

Sequence: CTGCTCGTGCTT
- binding signal (Her1-GFP homodimer): 0.0197 ± 0.00116 relative affinity (strongest site = 1)
- binding signal [1]: 0.103 ± 0.00315 relative affinity (strongest site = 1)
